The supplement of paper PMC10646978
± gives the standard deviation.

Legend:
Conditions in all cases: modulator concentration 10 µM
[1] = tested on: RAW-Dual (murine macrophage reporter line); assay: NF-kB reporter (SEAP) activity fold change vs agonist alone; higher = enhanced NF-kB activity
Summary of the method: (§1)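 RAW-Dual murine macrophage reporter cells were seeded at 50 000 per well in 384-well plates and pre-incubated 1 hour at 37 °C with compound pin-transferred to 10 μM final. After 1 hour, a PRR agonist was added and cells incubated overnight. Supernatant NF-κB (SEAP, QUANTI-Blue, 620 nm absorbance) and IRF (Lucia luciferase, QUANTI-Luc, luminescence) signals were divided by the mean agonist-only control on the same plate to give fold change. Two replicate plates were averaged, with errors by propagation.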

[2] = tested on: RAW-Dual (murine macrophage reporter line); assay: IRF reporter (Lucia luciferase) activity fold change vs agonist alone; higher = enhanced IRF activity
Summary of the method: as §1

[3] = tested on: RAW-Dual (murine macrophage reporter line); assay: viability score (confluency relative to resting cells, overnight) (fraction); higher = more viable, active = viable (0.7 or more)
Summary of the method: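 Overnight exposure to 10 μM final compound was carried out on RAW-Dual macrophages in 384-well plates. IncuCyte software generated two confluency masks over all wells imaged with IncuCyte. The viability score gives confluency in relation to resting cells. A compound met the cutoff if each mask exceeded 70% of resting cells.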

[4] = agonist: CpG ODN 1826 0.5 ug/mL

SMILES | NF-kB reporter [1, 4] | NF-kB reporter ([1]; agonist: LPS 0.1 ug/mL) | NF-kB reporter ([1]; agonist: MPLA […]) | IRF reporter ([2]; agonist: 3'3'-cGAMP 10 ug/mL) | IRF reporter ([2]; agonist: LPS 0.1 ug/mL) | IRF reporter ([2]; agonist: MPLA […]) | viability score [3]
Cc1ccc(OCC(O)CN2CCCCC2)c(C)c1.Cl (centres undefined) | 0.868 ± 0.15 | 1.05 ± 0.12 | 1.01 ± 0.15 | 0.857 ± 0.056 | 1.21 ± 0.12 | 1.28 ± 0.2 | 0.809 (active)
O=C(Nc1ccc([N+](=O)[O-])cc1)Nc1ccc(Cl)cn1 | 0.838 ± 0.065 | 0.942 ± 0.074 | 0.986 ± 0.14 | 0.893 ± 0.041 | 1.39 ± 0.1 | 1.61 ± 0.14 | 1 (active)
COc1ccc(CC(N)C(=O)NC2C(CO)OC(n3cnc4c(N(C)C)ncnc43)C2O)cc1.Cl.Cl (centres undefined) | 0.817 ± 0.068 | 0.514 ± 0.044 | 0.936 ± 0.094 | 0.699 ± 0.022 | 1.03 ± 0.13 | 1.3 ± 0.21 | 0.817 (active)
O=C(CCN1C(=O)c2cccc([N+](=O)[O-])c2C1=O)Nc1ccc(F)cc1 | 1.01 ± 0.13 | 1.02 ± 0.069 | 1.02 ± 0.035 | 0.875 ± 0.082 | 0.958 ± 0.099 | 1.07 ± 0.23 | 1 (active)
CCOC(=O)C1=C(C)N(CC(C)C)C(=O)C1=Cc1cccc(Br)c1 | 1.05 ± 0.11 | 1.04 ± 0.069 | 0.869 ± 0.051 | 0.909 ± 0.03 | 0.963 ± 0.082 | 1.19 ± 0.2 | 0.992 (active)
COc1c(Cl)cc(C(=O)Nc2cccc(NC(=O)c3ccco3)c2)cc1Cl | 1.15 ± 0.098 | 1.01 ± 0.056 | 0.682 ± 0.043 | 0.858 ± 0.022 | 1.1 ± 0.11 | 0.956 ± 0.29 | 1.01 (active)
CN1C(CC(=O)c2ccccc2)CCCC1CC(O)c1ccccc1.Cl (centres undefined) | 0.601 ± 0.16 | 1.01 ± 0.097 | 0.964 ± 0.083 | 0.815 ± 0.041 | 0.996 ± 0.21 | 1.03 ± 0.15 | 0.988 (active)
COc1ccc(CNC23CC4CC(CC(C4)C2)C3)cc1OC | 0.937 ± 0.072 | 0.899 ± 0.13 | 0.891 ± 0.092 | 0.959 ± 0.03 | 1.1 ± 0.23 | 1.1 ± 0.17 | 1.01 (active)
O=C(c1ccc(Cl)cc1)c1ccc(N2CCCCC2)c([N+](=O)[O-])c1 | 1 ± 0.17 | 1.11 ± 0.15 | 1.01 ± 0.097 | 0.957 ± 0.064 | 1.27 ± 0.27 | 1.33 ± 0.27 | 0.998 (active)
CCn1nnc2c(NCCc3c[nH]c4ccccc34)ncnc21 | 0.961 ± 0.042 | 1.09 ± 0.1 | 1.09 ± 0.058 | 0.768 ± 0.043 | 1.05 ± 0.15 | 1.11 ± 0.32 | 0.958 (active)
Cl.c1ccc(CC2=NCCN2)cc1 | 0.999 ± 0.14 | 1.08 ± 0.17 | 0.923 ± 0.051 | 0.887 ± 0.027 | 1.17 ± 0.22 | 1.13 ± 0.1 | 0.993 (active)
CCC(=O)Nc1ccc(NC(=O)c2ccccc2OC)cc1 | 0.932 ± 0.086 | 1.04 ± 0.083 | 0.997 ± 0.064 | 1 ± 0.042 | 1.25 ± 0.087 | 0.969 ± 0.076 | 1.01 (active)
O=C(c1ccc(-c2nc3ccccc3s2)s1)N1CCOCC1 | 1.08 ± 0.11 | 1.02 ± 0.15 | 1.16 ± 0.17 | 0.879 ± 0.06 | 1.19 ± 0.25 | 1.21 ± 0.44 | 0.964 (active)
COC1(C)CCC2OC2(C)CCC2C1CC2(C)C (centres undefined) | 1.31 ± 0.31 | 1.06 ± 0.053 | 1.04 ± 0.12 | 1.03 ± 0.041 | 1.28 ± 0.15 | 1.17 ± 0.13 | 0.87 (active)
O=C(Cc1ccc(Cl)cc1)Nc1ccc2oc(-c3c(F)c(F)c(F)c(F)c3F)nc2c1 | 0.931 ± 0.097 | 0.882 ± 0.12 | 0.696 ± 0.059 | 0.698 ± 0.028 | 1.32 ± 0.12 | 1.07 ± 0.11 | 1.01 (active)
COc1ccc(C(=O)Nc2cccc([N+](=O)[O-])c2)cc1I | 1.03 ± 0.083 | 1.01 ± 0.071 | 0.95 ± 0.081 | 0.801 ± 0.037 | 1.02 ± 0.13 | 1.04 ± 0.23 | 0.997 (active)
Cc1cccc(C)c1NC(=O)CC(C)c1ccccc1 (centres undefined) | 0.982 ± 0.31 | 1.12 ± 0.16 | 1.2 ± 0.14 | 1.03 ± 0.033 | 0.937 ± 0.25 | 1.17 ± 0.33 | 0.915 (active)
CCN(CC)CCOC(=O)C(c1ccccc1)c1ccccc1 [Prestw-75] | 0.712 ± 0.11 | 1.14 ± 0.14 | 1.91 ± 0.9 | 1.2 ± 0.038 | 0.922 ± 0.09 | 1.09 ± 0.12 | 0.91 (active)
C=C1C(=O)OC2CC3(C)CCCC(C)C3=CC12 (centres undefined) | 0.85 ± 0.054 | 0.72 ± 0.068 | 0.685 ± 0.06 | 0.0319 ± 0.0039 | 0.738 ± 0.059 | 0.839 ± 0.15 | 0.73 (active)
C=CCNC(N)=S | 1.37 ± 0.2 | 1 ± 0.32 | 0.931 ± 0.077 | 0.898 ± 0.027 | 1.06 ± 0.4 | 0.986 ± 0.17 | 1.01 (active)
COc1ccc(-n2ncc3c(Nc4cc(OC)c(OC)c(OC)c4)ncnc32)cc1 | 1.13 ± 0.05 | 0.938 ± 0.078 | 1.09 ± 0.085 | 0.821 ± 0.044 | 1.04 ± 0.26 | 1.28 ± 0.45 | 0.887 (active)
Cc1ccc(C(=O)N2N=C(c3ccc(Cl)cc3)CC2(O)C(F)(F)F)o1 (centres undefined) | 0.721 ± 0.06 | 0.82 ± 0.054 | 0.974 ± 0.097 | 0.975 ± 0.06 | 1.33 ± 0.077 | 1.42 ± 0.16 | 1 (active)
NCC(O)(c1ccc(Cl)cc1)c1ccc(Cl)cc1 | 0.85 ± 0.14 | 1.12 ± 0.12 | 1.03 ± 0.11 | 1.01 ± 0.036 | 1.32 ± 0.25 | 1.41 ± 0.22 | 0.996 (active)
COC(=O)c1ccc(-n2nnnc2SCC(=O)Nc2ccc(C)c(C)c2)cc1 | 0.529 ± 0.32 | 0.897 ± 0.057 | 0.98 ± 0.085 | 0.849 ± 0.063 | 1.14 ± 0.077 | 1.19 ± 0.15 | 1.02 (active)
CCCC(=O)Nc1ccc(OCC(O)CNC(C)C)c(C(C)=O)c1.Cl (centres undefined) | 1.14 ± 0.1 | 1.03 ± 0.05 | 0.983 ± 0.022 | 0.94 ± 0.054 | 1.01 ± 0.12 | 0.864 ± 0.11 | 0.999 (active)
CCN1CCN(Cc2c(O)ccc3c2OC(=Cc2ccc(C)cc2)C3=O)CC1 | 1.05 ± 0.078 | 1.03 ± 0.14 | 1.2 ± 0.028 | 0.945 ± 0.058 | 0.967 ± 0.12 | 1.06 ± 0.13 | 0.995 (active)
COC(=O)Nc1nc2cc(S(=O)c3ccccc3)ccc2[nH]1 (centres undefined) [Prestw-1459] | 1.03 ± 0.087 | 0.896 ± 0.079 | 0.932 ± 0.051 | 0.896 ± 0.04 | 0.825 ± 0.13 | 0.884 ± 0.23 | 0.999 (active)
